# Legend:
# Format in all cases: functional
# Plasmodium falciparum [1] = assay: GSK_TCMDC: Inhibition of Plasmodium falciparum 3D7 in whole red blood cells, using parasite LDH activity as an index of growth. Test compounds present at 2uM
# Plasmodium falciparum [2] = assay: GSK_TCMDC: Inhibition of Plasmodium falciparum Dd2 in whole red blood cells, using parasite LDH activity as an index of growth. Test compounds present at 2uM
# HepG2 = assay: GSK_TCMDC: Percent inhibition of human HepG2 cell line. Test compounds present at 10uM.
Compound,Inhibition (Plasmodium falciparum [1]),Inhibition (Plasmodium falciparum [2]),Inhibition (HepG2)
CC(C)C(=O)ONC1=NC(=N)N(OCCCOc2cc(Cl)c(Cl)cc2Cl)C(C)(C)N1,95%,96%,64%
O=C(Nc1ccc(C(=O)N2CCN(CCN3CCN(c4cccc(C(F)(F)F)c4)CC3)CC2)cc1)c1ccc(OC(F)(F)F)cc1,95%,25%,38%
COc1ccc2nc(-c3ccc(C(=O)NCCCN4CCN(c5cc(Cl)ccc5OC)CC4)cc3OC)[nH]c2c1,100%,24%,0%
NC1CCN(c2nc(NCCCc3ccc(O)cc3)nc(NCc3ccccc3-c3ccc(C(F)(F)F)cc3)n2)CC1.O=C(O)C(F)(F)F,100%,88%,15%
O=C(NCCCCCN1CCC(c2c[nH]c3ccccc23)CC1)Nc1ccc(I)cc1,100%,0%,51%
O=C(O)C(F)(F)F.O=S(=O)(NCCN1CCCC1)c1ccc(-c2cccc(CNCc3ccc(F)cc3)c2)s1,99%,50%,48%
CC(C)CCN1C(=O)C(NC(=O)Oc2ccccc2)C(=O)N(CC23CC4CC(CC(C4)C2)C3)c2ccccc21 (stereo unspecified),95%,4%,3%
Cc1cccc2nc(-c3cccc(-c4ccc(NC(=O)c5cnn6cccnc56)cc4)c3)[nH]c12,100%,73%,99%
O=C(/C=C/c1ccc(Cl)c(Cl)c1)NCCCCCN1CCC(NC(=O)NCCc2ccccc2)CC1,100%,7%,23%
Cc1cc(N[C@@H](CC(C)C)C(=O)NCCOc2ccccc2)nc(NCCOc2ccccc2)n1.O=C(O)C(F)(F)F,89%,6%,0%
COc1ccc(N2CCN(CCCCNC(=O)c3ccc(NC(=O)c4ccc(OC(F)(F)F)cc4)cc3)CC2)c(OC)c1,100%,90%,36%
Cl.NC1CCN(Cc2cccc(-c3ccc(-c4nc5cc(C(F)(F)F)ccc5[nH]4)cc3)c2)C1 (stereo unspecified),99%,97%,21%
CC(C)CNCc1ccc(-c2ccccc2CNC2CCN(Cc3ccccc3)CC2)cc1.O=C(O)C(F)(F)F,100%,41%,28%
CCCN1CCCN(Cc2cccc(NC(=O)c3ccc(-c4ccccc4)cc3)c2)CC1.O=C(O)C(F)(F)F,92%,15%,34%
COCCN1CCN(Cc2cccc(-c3ccc(-c4nc5ccccc5[nH]4)cc3)c2)CC1.O=C(O)C(F)(F)F,100%,50%,9%
Cc1[nH]c2ccc(NS(C)(=O)=O)cc2c1C1CCN(CCC2CCN(C(=O)/C=C/c3ccc(Cl)c(Cl)c3)CC2)CC1,100%,94%,23%
Cc1cc2nc(-c3cc(-c4cccc(NS(C)(=O)=O)c4)cnc3N)[nH]c2cc1C,100%,32%,43%
CN(C)Cc1cccc(-c2ccc(NC(=O)c3ccc4c(=O)n(C5CCCCC5)cnc4c3)cc2)c1,96%,53%,92%
CN(C)c1ccc(C=Cc2nc(=O)c3ccccc3o2)cc1,96%,97%,6%
SC(=Nc1ccc2c(c1)OCCO2)NN=Cc1ccccn1,82%,33%,55%
OC1CCN(c2cc(-c3ccccn3)nc(-c3ccccn3)n2)CC1,83%,97%,43%
COc1ccc(C23Oc4cc(OC)cc(OC)c4C2(O)C2(CC3c3ccccc3)SCCCS2)cc1 (stereo unspecified),96%,97%,39%
Cc1ccc(CNC(=O)[C@H](CCCN)Nc2nc(Nc3ccccc3)ncc2C)cc1.O=C(O)C(F)(F)F,97%,0%,0%
COc1ccc2nccc([C@@H](O)CN3CCC(NCc4cc5ccccc5[nH]4)CC3)c2n1.O=C(O)C(=O)O,100%,55%,17%
COc1ccc(NC(=O)CSc2nc(-c3ccccc3Cl)ns2)cc1,96%,75%,11%
O=C(NC1CCN(Cc2ccccc2)CC1)c1cccc(Nc2nc(-c3ccccc3)cs2)c1,84%,3%,70%
O=C(NCc1ccccc1)c1nn(CCCN2CCC(N3CCCC3)CC2)cc1-c1ccc(Cl)c(Cl)c1,100%,89%,29%
